Molecules are shown by their SMILES. “And” between values parts separate entries of the source, which are not always exact repeats. Identical values can stand only once. Screen size: about 1,300 compounds; about 1,000 (77%) were called active. About 7% were inconclusive and are not listed. The call rests on the fitted dose curve; in most records, active means well fitted inhibition curve with a large enough effect; inconclusive means small, poorly fitted or top-dose-only effect; inactive means no such curve, though single readings can be large or run the other way. So high a share suggests a set chosen from earlier hits. The list shows a part of the results.
Potency means the concentration at half of the fitted maximal effect.

The nature of this assay: qHTS of small molecules that selectively kill Giardia lamblia: Hit Validation.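 Further: viability measured as ATP content by luminescence so killing lowers signal; trophozoites exposed to compounds for 48 h anaerobically at 37 °C; nearly all actives have a fitted effect of over 65% in size.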 Particulars: Giardia lamblia trophozoite viability, dose-response; series mostly up to 38.3 µM. The method in brief: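 HTS viability screen: compound-treated trophozoites (100 cells/well) are kept anaerobic at 37 deg C for 48 hrs, and surviving cells are detected through ATP-dependent luminescence.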
On the technique in general: Quantitative high-throughput screening tests each substance at several concentrations.
With `CC(NCCN(C)C)C1CCC2C3CCc4cc(O)ccc4C3CCC12C` (stereo not drawn), the Potency is 1.16 µM (active).

On to `CC(NC(=O)c1ccc([N+](=O)[O-])o1)C12CC3CC(CC(C3)C1)C2` (stereo not drawn), for which the Potency was 0.918 µM (active).

For `CC1=NN(c2nc3ccccc3[nH]2)C(=O)/C1=C/N(C)C`, the Potency is 3.65 µM (active).

For `COc1ccccc1Nc1cc(C)nc2c(C)ccc([N+](=O)[O-])c12`, the Potency is 2.59 µM (active).

As to `N/C(=N/OC(=O)c1ccc(Cl)cc1)c1ncc([N+](=O)[O-])s1`, the Potency is 1.3 µM (active).

Turning to `Cc1ncc([N+](=O)[O-])n1CCOC(=O)NC(NCc1cccnc1)C(Cl)(Cl)Cl` (stereo not drawn), the Potency is 0.46 µM (active).

Take `CN(C)/[N+]([O-])=N/Oc1ccc([N+](=O)[O-])cn1`: the Potency is 2.59 µM (active).

`COc1ccc(C(=S)NC2CCCCC2)cc1`: the Potency was 1.03 µM (active).

Regarding `Cc1ccc(-c2nnc(NC(=O)c3ccc([N+](=O)[O-])o3)o2)c(C)c1`, the Potency was 0.41 µM (active).

Consider `Cc1c(Br)c([N+](=O)[O-])nn1C(C)C(=O)Nc1ccc2c(c1)OCO2` (stereo not drawn), for which the Potency is 1.16 µM (active).

Regarding `COC(=O)N/N=C/c1ccc([N+](=O)[O-])s1`, the Potency is 4.1 µM (active).

For the compound `O=C(CSc1ccsc1[N+](=O)[O-])NCCc1ccccc1`, the Potency is 0.818 µM (active).

As for `CC(C)C[C@H](NC(=O)c1[nH]cnc1C(=O)N[C@H](C)c1ccccc1)C(=O)OCc1ccccc1`, the Potency result was “inactive”.

Turning to `O=C(Nc1ncc([N+](=O)[O-])s1)c1cccs1`, the Potency was 460 nM (active) and 729 nM (active).

On to `COc1cc(/C=C2\COC/C(=C\c3cc(OC)c(OC)c(OC)c3)C2=O)cc(OC)c1OC`, for which the Potency was 11.6 µM (active).

With `O=[N+]([O-])c1nn(-c2ccc3c(c2)OCCO3)n(O)c1=NC1CCCCC1`, the Potency was 3.26 µM (active).

For `COc1cc(N=Nc2c(C)n(C)n(-c3ccccc3)c2=O)ccc1N`, the Potency was 2.31 µM (active).

Regarding `COc1ccc(-c2ccc([C@H]3[C@@H]4C=CCC[C@@]4(C)C(=O)N3Cc3ccccc3)c(F)c2)cc1OC`, the Potency entry was “inactive”.

On to `Cc1ccc(CN=c2c([N+](=O)[O-])nn(-c3cccc(Cl)c3)n2O)cc1`, for which the Potency is 18.3 µM (active).

`Cc1ncc([N+](=O)[O-])n1CCOC(=O)NC(NCc1ccccc1)C(Cl)(Cl)Cl` (stereo not drawn): the Potency is 0.206 µM (active).

Take `COc1ccc(-n2nc([N+](=O)[O-])c(=NCCC3=CCCCC3)n2O)cc1`: the Potency was 4.1 µM (active).

Take `Cn1nc(-c2ccc(Cl)cc2)nc2c(=O)n(C)c(=O)nc1-2`: the Potency is 0.13 µM (active).

For `Cc1ccc(C(=O)NC(=O)OCCn2c(C)cnc2[N+](=O)[O-])cc1`, the Potency is 0.183 µM (active).

For `O=[N+]([O-])c1nn(-c2ccc3c(c2)OCCO3)n(O)c1=NC1CCCCCC1`, the Potency was 2.05 µM (active).

With `C=CCn1c(C)cc(C(=O)COC(=O)c2n[nH]c(=O)c3ccccc23)c1C`, the Potency is 4.6 µM (active).

Take `O=C(CCN1C(=O)c2ccccc2C1=O)Nc1ccccc1C(F)(F)F`: the Potency entry was “inactive”.

Consider `COc1ccc2oc(=Nc3ccccc3)c(-c3nc4ccccc4[nH]3)cc2c1`, for which the Potency is 4.1 µM (active).

Consider `COc1ccc(S(=O)(=O)N2CCCCC2)cc1NC(=O)c1ccc([N+](=O)[O-])o1`, for which the Potency was 1.45 µM (active).

With `COc1ccc(CNc2ccc([N+](=O)[O-])cn2)cc1`, the Potency is 7.29 µM (active).

As to `Cc1nc2ccccn2c1C(=O)N/N=C/c1ccc([N+](=O)[O-])o1`, the Potency is 1.83 µM (active).

For `O=[N+]([O-])c1cccc(COc2ccccc2CN2CCCC2)c1`, the Potency result was “inactive”.

Turning to `Cc1ccc(-c2cc(C(=O)N/N=C/c3ccc([N+](=O)[O-])o3)c3ccccc3n2)o1`, the Potency is 1.03 µM (active).

For `COc1ccc(CC(NC(C)=O)C(=O)NC2CCN(c3ncccc3[N+](=O)[O-])CC2)cc1` (stereo not drawn), the Potency is 2.05 µM (active).

Consider `CCOC(=O)C1=C(C)N=c2s/c(=C/c3cccc([N+](=O)[O-])c3O)c(=O)n2C1c1cc(OC)c(OC)c(OC)c1` (stereo not drawn), for which the Potency was 2.9 µM (active).

As for `c1ccc(CCNc2ncnc3nc[nH]c23)cc1`, the Potency result is “inactive”.

For the compound `O=C(Nc1csc([N+](=O)[O-])c1)Nc1ccccc1Cl`, the Potency is 1.63 µM (active).

`C[C@]12c3[nH]c4ccc(Cl)cc4c3CCN1C(=O)[C@@H](CC(=O)NCCN1CCOCC1)C[C@@H]2C(=O)N1CCOCC1`: the Potency result is “inactive”.

Take `O=C(Cc1ccc([N+](=O)[O-])cc1)N/N=C/c1ccc([N+](=O)[O-])o1`: the Potency was 1.16 µM (active).

Consider `O=C(Nc1ccc(-c2nc3ncccc3o2)cc1)c1ccc([N+](=O)[O-])o1`, for which the Potency is 1.3 µM (active).

On to `Cc1cc([N+](=O)[O-])nn1Cc1ccc(F)cc1`, for which the Potency was 2.9 µM (active).

As to `O=C(NC12CC3CC(CC(C3)C1)C2)c1ccc([N+](=O)[O-])o1`, the Potency is 1.03 µM (active).

As for `COc1ccc(N(CC(=O)N/N=C/c2cccc(OC)c2OC)S(=O)(=O)c2ccccc2)cc1`, the Potency result is “inactive”.

Turning to `O=[N+]([O-])c1cncc([N+](=O)[O-])c1Nc1cccc(O)c1`, the Potency is 3.26 µM (active).

As to `Cc1nc2c(N=Nc3ccccc3F)c(N)nn2c(N)c1C#N`, the Potency is 4.6 µM (active).

Consider `Cc1cc(C(=O)COc2cccnc2[N+](=O)[O-])c(C)n1Cc1ccco1`, for which the Potency is 0.65 µM (active).

Turning to `Cc1ccc(CN=c2c([N+](=O)[O-])nn(-c3ccc(Cl)cc3)n2O)cc1`, the Potency was 7.29 µM (active).

Take `O=C(COc1cccnc1[N+](=O)[O-])Nc1ncc(Cl)cc1Cl`: the Potency is 4.6 µM (active).

For the compound `CCc1cccc(N=c2c([N+](=O)[O-])nn(-c3ccc4c(c3)OCCO4)n2O)c1`, the Potency is 0.818 µM (active).

For `Cc1ccc(C)c(N2CCN(C(=S)Nc3ccc4nc(N5CCN(C)CC5)cc(C)c4c3)CC2)c1`, the Potency is 1.3 µM (active).

For the compound `O=C(NCC(c1ccco1)N1CCCC1)c1ccc(S(=O)(=O)Nc2ccccc2Cl)cc1` (stereo not drawn), the Potency result was “inactive”.

For `O=C(CSc1ccc(Cl)cc1)N/N=C/c1ccc([N+](=O)[O-])o1`, the Potency was 0.818 µM (active).

Regarding `Clc1ccc2c(N/N=C/c3cccc(Br)c3)ccnc2c1`, the Potency is 1.45 µM (active).

On to `CCC1=C(OC(=O)N(CC)CC)N2C(=O)OC(=NCC(=O)OC)[C@]2(C)[C@H]2C1=CC[C@H]1C(=O)N(CC)C(=O)[C@H]12`, for which the Potency result is “inactive”.

For `O=C(/C=C/c1ccc([N+](=O)[O-])cc1)Nc1ncc([N+](=O)[O-])s1`, the Potency is 0.65 µM (active).

For `O=C(Nc1ccc2oc(-c3ccncc3)nc2c1)c1ccc([N+](=O)[O-])o1`, the Potency was 0.918 µM (active).

With `COc1ccc2nc(C)cc(N/N=C/c3cccc(OC)c3O)c2c1`, the Potency is 0.918 µM (active).

With `COC(=O)Nc1nc2ccc(SC(C)C)cc2[nH]1`, the Potency is 0.365 µM (active).

As for `O=C(Cn1ccnc1[N+](=O)[O-])NCc1ccccc1`, the Potency was 1.3 µM (active).

For `COc1ccc(-n2nc([N+](=O)[O-])c(=NCCc3ccccc3)n2O)cc1`, the Potency is 1.16 µM (active).

As to `COCCn1c(C)cc(C(=O)COc2cccnc2[N+](=O)[O-])c1C`, the Potency is 1.3 µM (active).

Consider `O=C(Nc1ccc(N2CCN(Cc3ccccc3F)CC2)cc1)c1ccc([N+](=O)[O-])o1`, for which the Potency was 1.16 µM (active).

For `Brc1ccc(CNc2nc3ccccc3n2CCN2CCCCC2)cc1`, the Potency is 0.516 µM (active).

Turning to `O=C(c1ccc2c3n(nc2c1)-c1ccccc1CO3)N1CCCCC1`, the Potency was 2.31 µM (active).

As for `COc1ccc(OCc2cc(C(=O)N(C)Cc3cc(C4CC4)n[nH]3)no2)c(Cl)c1`, the Potency entry is “inactive”.

As for `COC(=O)Nc1nc2ccc(Sc3ccccc3)cc2[nH]1`, the Potency was 0.23 µM (active).

Take `COc1ccc(C(=O)Nc2ccc3[nH]ccc3c2)cc1`: the Potency is 0.41 µM (active).

As for `CCC(C(=O)N1CCOCC1)n1nc(C)n2c(cc3cc(C)ccc32)c1=O` (stereo not drawn), the Potency result is “inactive”.

`Cc1ccccc1-c1nc2c(=O)n(C)c(=O)nc-2n(C)n1`: the Potency is 0.115 µM (active).

Consider `COc1ccc2oc(C(=O)OC(C)C(=O)NCc3ccccc3)c(C)c2c1` (stereo not drawn), for which the Potency result is “inactive”.

Consider `C#CCOCCOCCOCCNc1nc(N2CCN(C(=O)[C@H](CCC(=O)O)n3cc([C@@H](N)CC(N)=O)nn3)CC2)nc(N2CCN(C(=O)[C@H](CCC(=O)O)n3cc([C@@H](N)CC(N)=O)nn3)CC2)n1`, for which the Potency result is “inactive”.

As for `O=C(/C=C/c1ccc(O)c([N+](=O)[O-])c1)c1ccc2ccccc2c1`, the Potency is 2.05 µM (active).

Take `O=[N+]([O-])c1ccc(/C=C/c2ccnc3ccccc23)c([N+](=O)[O-])c1`: the Potency was 7.29 µM (active).

For `Cc1ccc(C(=O)Nc2ncc([N+](=O)[O-])s2)cc1`, the Potency is 0.259 µM (active).

Consider `O=C1S/C(=C\c2ccc(O)c([N+](=O)[O-])c2)C(=O)N1Cc1cccc([N+](=O)[O-])c1`, for which the Potency is 0.818 µM (active).

`O=[N+]([O-])c1ccc(/C=N/n2c(CO)nc3ccccc32)s1`: the Potency was 0.65 µM (active).

Consider `O=C(CCS(=O)(=O)Cc1ccccc1)Nc1ncc([N+](=O)[O-])s1`, for which the Potency is 0.65 µM (active).

Turning to `CCOC(=O)C1=C(C)N=c2s/c(=C/c3cccc([N+](=O)[O-])c3O)c(=O)n2C1c1ccccc1` (stereo not drawn), the Potency was 2.31 µM (active).

With `NC(=O)CCn1c(C(=O)c2cccc([N+](=O)[O-])c2)c2ccccc2[n+]1[O-]`, the Potency was 4.1 µM (active).

For the compound `COc1ccc(C2CC(c3ccccc3)Nc3ncnn32)cc1` (stereo not drawn), the Potency entry was “inactive”.

For `Clc1ccc2oc(-c3ccccc3)cc(=NCCCN3CCOCC3)c2c1`, the Potency is 0.818 µM (active).

`CCn1nc(-c2ccccc2C)nc2c(=O)n(C)c(=O)nc1-2`: the Potency was 0.103 µM (active).

`Cc1ccc(-c2cnc3cc(C)nn3c2)cc1`: the Potency was 5.79 µM (active).

With `Clc1ccccc1CSc1nc2ccncc2[nH]1`, the Potency is 3.65 µM (active).

Turning to `CC(NC(=O)COc1cccnc1[N+](=O)[O-])c1ccc(Cl)cc1Cl` (stereo not drawn), the Potency is 3.26 µM (active).

`CCn1nnc(NC(=O)c2ccc([N+](=O)[O-])o2)n1`: the Potency was 1.45 µM (active).

With `COc1ccc(NC(=O)OCCn2c([N+](=O)[O-])cnc2C)cc1`, the Potency is 0.65 µM (active).

As for `Cc1cc(C(=O)COc2cccnc2[N+](=O)[O-])c(C)n1-c1ccccc1`, the Potency was 0.365 µM (active).

As for `COc1ccc(NC(=O)C(c2ccc(Cl)cc2)C(C)C)cn1` (stereo not drawn), the Potency result was “inactive”.

Consider `O=C(NN1C(=O)c2ccccc2NC1c1ccc([N+](=O)[O-])o1)c1ccc([N+](=O)[O-])cc1` (stereo not drawn), for which the Potency is 2.05 µM (active).

As to `Cc1ccc(OCC(=O)c2cc(C)n(Cc3ccco3)c2C)c([N+](=O)[O-])n1`, the Potency is 1.16 µM (active).

In the case of `CC(NC(=O)c1ccc(N(C)C)c([N+](=O)[O-])c1)c1ccc(-n2ccnc2)cc1` (stereo not drawn), the Potency was 4.6 µM (active).

Regarding `c1ccc(-c2nc(-c3cnc4ccccc4n3)cs2)cc1`, the Potency was 5.79 µM (active).

Take `O=C(c1ccc([N+](=O)[O-])o1)N1CCN(c2nc3ccc(F)cc3s2)CC1`: the Potency was 1.83 µM (active).

The values are drawn from PubChem BioAssay AID588397 (National Center for Advancing Translational Sciences (NCATS), 2011).
